Screens from PubChem BioAssay.
Shown are actives, neighbours in structure and some others; about 9.2% of the full set was active somewhere.
ELG1 DNA repair: blocks ELG1-dependent DNA repair in HEK293T cells; HEK293T ELG1-luciferase reporter, luminescence, 16 h; DNA damage induced by 5-fluorouridine; Potency, µM (highest dose often 46.1 µM), without a hit: top-dose activity change, negative = inhibition, most hits filed as inhibitors; 330,000 compounds, 2.3% hits; further: on the % scale 0 is the no-effect control and ±100 the full control effect; nearly all actives have a fitted effect of over 55% in size
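Cells (2,000 per well) received 5-fluorouridine plus test compound or DMSO and were incubated 16 hr at 37 °C, 5% CO2. Luciferase activity was read by luminescence 30 min after ONE-Glo addition; signal suppression marked inhibition of damage-induced ELG1 function.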
Rab9 promoter act: activates the Rab9 promoter. Huh7 Rab9 promoter-luciferase reporter, luminescence, 24 h. Potency, µM (doses to about 9.22 µM), without a hit: top-dose activation, negative = inhibition, most hits filed as activators. 320,000 compounds, 2.8% hits. AID 485297; further: % of control where 0% means no effect; nearly all actives have a fitted effect of over 60% in size
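Rab9 promoter-driven luciferase in stably transfected Huh7 cells; 1500 cells/well rested 2 h, exposed to compound in DMSO for 24 h at 37 °C, 5% CO2. Luminescence read 10 min after adding luciferase reagent at ambient temperature.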
SMN2 splice up: enhancers of SMN2 splice variant expression. HEK293 SMN2-luciferase splicing reporter, luminescence, 30-36 h. Potency, µM (series often up to 46.1 µM), for inactives: at the highest dose activity change, positive = activation, most hits filed as activators. 210,000 compounds, 2.8% hits; further: % of control where 0% means no effect; nearly all actives have a fitted effect of over 55% in size
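HEK293 cells carry an SMN2 minigene-luciferase reporter in which exon 7 inclusion puts luciferase in frame. Cells were seeded at 2000 cells/well, attached for 10-12 hours, then exposed to compounds for 30-36 hours at 37C before ONE-Glo luminescence.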
NPC1 promoter act: activates the NPC1 promoter. Huh7 NPC1 promoter luciferase reporter, 24 h. Potency, µM (doses to about 9.22 µM), without a hit: at the highest dose activation, most hits filed as activators. 320,000 compounds, 2.4% hits. AID 485313; further: % of control where 0% means no effect; nearly all actives have a fitted effect of over 60% in size
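In 1536-well qHTS, Huh7 cells harboring an NPC1 promoter–luciferase construct received compound for 24 h; activation was quantified by luminescence following luciferase reagent addition.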
ELG1 genotox: genotoxicity induction in ELG1-luciferase HEK293T cells; HEK293T ELG1-luciferase reporter, luminescence, 16 h; Potency, µM (highest dose often 46 µM), inactives show at the top dose activity change, positive = activation, actives largely listed as activators; 330,000 compounds, 1.3% hits; further: % of control where 0% means no effect; nearly all actives have a fitted effect of over 60% in size
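Quantitative HTS format in 1536-well plates. HEK293T ELG1-luciferase reporter cells receive test compound and are incubated 16 hr at 37 °C, 5% CO2; ONE-Glo added, 30 min room temperature, then luminescence read.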
FLuc modulator: inhibits or activates purified firefly luciferase, miR-21 counter-screen; Potency, µM (highest dose often 57.5 µM), without a hit: at the highest dose activity change, negative = inhibition, most hits filed as inhibitors; 360,000 compounds, 6.9% hits; purified FLuc, Km substrates, luminescence inhibition;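 further: plate controls were vehicle for no effect and reference inhibitor for full effect; nearly all actives have a fitted effect of over 55% in size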
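Purified P. pyralis luciferase, 10 nM final, with Km-level 10 uM D-luciferin and 10 uM ATP in 50 mM Tris acetate pH 7.5, 10 mM Mg acetate, 0.01% Tween-20, 0.05% BSA; 6-point qHTS titration about 60 µM downward; luminescence read.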
ELG1 FLuc counter: luciferase inhibition in cell-free luciferin readout for ELG1 hits | shares compounds with ELG1 DNA repair | Potency, µM (series often up to 46.1 µM), for inactives: at the highest dose activity change, negative = inhibition, most hits filed as inhibitors | cell-free firefly luciferase luminescence counter-screen, ViewLux | 350 compounds, 3% hits; further: on the % scale 0 is the no-effect control and ±100 the full control effect
ELG1-Luc inh: human ELG1 repair inhibition, luciferase-tagged ELG1 confirmation. HEK293T ELG1-luciferase levels, luminescence; cells co-treated with 5-fluorouridine. shares compounds with ELG1 DNA repair. AID 624248. Potency, µM (top dose mostly 46.1 µM), for inactives: top-dose activity change, negative = inhibition, hits mostly inhibitors. 670 compounds, 68% hits; further: on the % scale 0 is the no-effect control and ±100 the full control effect; nearly all actives have a fitted effect of over 55% in size
ELG1-Luc MMS: inhibits ELG1-dependent repair under MMS stimulation in HEK293T cells; HEK293T luciferase-tagged ELG1 level, MMS stimulated; Potency, µM (top dose mostly 46.1 µM), for inactives: top-dose activity change, negative = inhibition, most hits filed as inhibitors; shares compounds with ELG1 DNA repair; 670 compounds, 53% hits; further: on the % scale 0 is the no-effect control and ±100 the full control effect; nearly all actives have a fitted effect of over 60% in size
ELG1 5FU viab: confirmation of ELG1 repair inhibitors: viability with 5FU. shares compounds with ELG1 DNA repair. cell viability with 5-FU, ELG1-dependent repair. Potency, µM (titrated, usually from 46.1 µM), for the others: at the highest dose activity change, negative = viability loss, hits mostly cytotoxic. 670 tested, under 10 active. AID 624250;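 further: ELG1-luc HEK293T cells cotreated with 5-fluorouridine at 10 µM final; viability measured 16 h after compound addition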
ELG1 MMS cell: confirmation of ELG1 repair inhibitors: viability with MMS | 670 compounds, 33% hits | Potency, µM (series often up to 46.1 µM), inactives show at the highest dose activity change, negative = viability loss, usual class: cytotoxic | Cell viability with MMS, ELG1-dependent DNA repair | shares compounds with ELG1 DNA repair;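 further: ELG1-luc HEK293T cells co-treated with 10 µM MMS; viability read 16 h after compound addition; on the % scale 0 is the no-effect control and ±100 the full control effect; nearly all actives have a fitted effect of over 60% in size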
Cell viab unstim: affects unstimulated cell viability, ELG1 hit counter-screen | AID 624252 | cell viability counter-screen, unstimulated, luminescence | Potency, µM (series often up to 45.9 µM), without a hit: at the top dose activity change, negative = loss of viability, hits mostly cytotoxic | shares compounds with ELG1 DNA repair | 900 compounds, 8% hits;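 further: compound exposure lasted 16 hours before reading; on the % scale 0 is the no-effect control and ±100 the full control effect; nearly all actives have a fitted effect of over 55% in size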
FLuc biochem: inhibits purified firefly luciferase, counter-screen for ELG1 hits | shares compounds with ELG1 DNA repair | purified firefly luciferase, luminescence counter-screen | Potency, µM (top dose mostly 57.5 µM), without a hit: at the top dose activity, negative = inhibition, hits mostly inhibitors | 350 compounds, 10% hits | AID 624253; further: on the % scale 0 is the no-effect control and ±100 the full control effect
Active calls of the source: *; ? = inconclusive; nt = no result shown; [ ] = another dose, or the depositor's remark. The call rests on the fitted dose curve; in most records, active means well fitted curve in the direction sought with a large enough effect; inconclusive means small, poorly fitted or top-dose-only effect, or another doubt; inactive means no such curve, though single readings can be large; an effect the other way counts as inactive or inconclusive. Potency means the concentration at half of the fitted maximal effect.

SMILES	ELG1 DNA repair	Rab9 promoter act	SMN2 splice up	NPC1 promoter act	ELG1 genotox	FLuc modulator	ELG1-Luc inh	ELG1-Luc MMS	ELG1 5FU viab	ELG1 MMS cell	Cell viab unstim	others
COc1ccc(C(=O)/C=C/N(C)C)cc1OC	-0.2%	-5.2%	4.3%	-0.8%	1.6%	4.9%	nt	nt	nt	nt	nt
COc1ccc(C2CC(c3ccncc3)=NN2c2ccc(S(N)(=O)=O)cc2)cc1 (centres undefined)	?	nt	nt	nt	20.6µM*	nt	nt	nt	nt	nt	?
Cc1cccc(NC(=O)C2CCCN(S(=O)(=O)c3c(C)noc3/C=C/N(C)C)C2)c1C (centres undefined)	nt	nt	12.0%	nt	nt	-0.7%	nt	nt	nt	nt	nt
Cn1ncc(Br)c1C(=O)N/N=C/c1cccc(OC2CSC2)c1	4.11µM*	-12.6%	-9.7%	-5.6%	1.8%	-13.3%	-7.3%	5.9%	-6.3%	?	-10.5%
CCOC(=O)c1c(C)[nH]c(C(=O)N2CCc3cc(OC)c(OC)cc3C2)c1C	1.46µM*	-13.1%	nt	-2.2%	-0.8%	-4.7%	3.53µM*	?	?	-15.9%	-17.9%
CC(C)Nc1ncnc2ccc(Br)cc12	2.31µM*	-7.4%	-87.2%	-6.0%	-12.2%	2.8%	3.53µM*	7.91µM*	-5.1%	9.96µM*	?
CC(=O)Nc1ccc(NC(=O)C(C)OC(=O)/C=C/c2cn(-c3ccccc3)nc2-c2cccnc2)cc1 (centres undefined)	1.64µM*	-9.5%	-29.3%	-3.9%	-7.0%	-1.0%	0.791µM*	25µM*	?	25µM*	?
COc1ccc(C(=O)N2CCc3cc(OC)c(OC)cc3C2c2ccc(OC)c(OC)c2)cc1OC (centres undefined)	3.66µM*	-1.0%	nt	0.6%	3.5%	-2.9%	?	15.4%	?	-12.8%	-19.0%
COc1ccc(-c2nn(-c3ccccc3)cc2C(=O)NCC(c2cccs2)N2CCOCC2)cc1 (centres undefined)	4.61µM*	1.8%	nt	0.4%	-18.7%	5.4%	14.1µM*	-1.4%	?	9.1%	-14.3%
CCOC(=O)N1CCC(NC(=O)C2CCCN(Cc3nc(-c4ccc(CC)cc4)oc3C)C2)CC1 (centres undefined)	2.31µM*	-38.0%	nt	-29.2%	-6.8%	0.7%	7.92µM*	2.5µM*	4.1%	3.15µM*	?	ELG1 FLuc counter=-1.6%;FLuc biochem=0.9%
COc1ccc2cc3c(N)nn(C(=O)c4ccccc4[N+](=O)[O-])c3nc2c1	2.31µM*	0.4%	-38.0%	7.2%	-9.9%	-6.5%	1.77µM*	14.1µM*	3.7%	?	?
O=C1c2cccc(OCc3ccc(F)cc3)c2CCN1Cc1ccc(F)cc1	4.11µM*	-19.9%	-78.7%	-20.6%	-0.4%	-0.3%	12.5µM*	3.53µM*	-5.4%	3.15µM*	?
COc1cccc(NC(=O)CCc2nc(-c3cc(OC)c(OC)c(OC)c3)no2)c1	nt	nt	-3.5%	nt	nt	-8.4%	nt	nt	nt	nt	nt
CCC1CCCCN1CCCNC(=O)c1ccc2nc(N3CCC(C)CC3)sc2c1 (centres undefined)	?	-37.6%	nt	-13.3%	0.164µM*	?	nt	nt	nt	nt	-11.8%	ELG1 FLuc counter=102.2%;FLuc biochem=?
Cc1ccc2c(c1)sc1nc(=O)n(-c3ccccc3)c(=O)n12	?	0.316µM*	nt	0.562µM*	?	?	nt	nt	nt	nt	1.2%	ELG1 FLuc counter=53.8%;FLuc biochem=?
COc1ccccc1CNC(=O)N1CCN(c2ccccc2Cl)CC1	-8.3%	-1.6%	nt	-2.1%	-5.5%	-9.9%	nt	nt	nt	nt	nt
Cc1[nH]n(-c2nc(-c3ccc(Cl)cc3)cs2)c(=O)c1N=Nc1ccc(O)cc1	4.11µM*	-69.2%	nt	-48.9%	-12.8%	?	15.8µM*	15.8µM*	?	28.1µM*	?
CCc1c(C)nc2ccc(Br)cc2c1SCCC#N	4.11µM*	0.5%	-24.0%	0.7%	-9.7%	-0.4%	7.05µM*	15.8µM*	14.9%	?	-12.1%
CCC(C)[C@H]1CNCCN1CCc1cc(C(F)(F)F)cc(C(F)(F)F)c1 (some centres undefined)	3.55µM*	9.6%	nt	-5.7%	-2.0%	-0.4%	-8.6%	22.3µM*	?	22.3µM*	?
O=C(CCn1c(=O)oc2ccc(Cl)cc21)NCCCN1CCOCC1	5.6%	-0.8%	nt	1.5%	1.3%	-1.8%	nt	nt	nt	nt	nt
CCCCOc1ccc(NC(=O)Cn2nnnc2-c2ccccc2F)cc1	nt	nt	7.2%	nt	nt	-1.0%	nt	nt	nt	nt	nt
O=C(O)c1ccc(Cl)cc1Nc1nc2cc(Cl)ccc2o1	?	10.8%	nt	2.3%	-15.6%	?	nt	nt	nt	nt	nt
